Measurements: PubChem BioAssay AID2289 (National Center for Advancing Translational Sciences (NCATS), 2010)
About 3,300 (0.97%) of roughly 340,000 compounds were called active. Roughly 9% stayed inconclusive and do not appear here. Calls follow the shape of the dose curve; as a rule, active = well fitted inhibition curve with a large enough effect; inconclusive = small, poorly fitted or top-dose-only effect, or effect the other way; inactive = flat fitted curve, though single readings scatter. The list shows a part of the results.

Assay: qHTS Assay for Modulators of miRNAs and/or Inhibitors of miR-21; also: nearly all actives have a fitted effect of over 55% in size
Conditions: HeLa miR-21-FLuc reporter, luciferase luminescence, 48 h; actives lower the signal
Summary of the method: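 Luminescence from a firefly luciferase reporter carrying a miR-21 binding site downstream, stably expressed under a CMV promoter in HeLa cells that make miR-21 endogenously, reports miRNA modulation after 48 h compound exposure up to approximately 40uM final.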
Potency is read from the fitted curve at half-maximal effect.

Potency, active:
CN(C)Cc1c(-c2ccc(Cl)cc2)nc2ccccn12 6.56 µM
COc1ccccc1C(=O)Nc1nc2cc3c(cc2s1)OCO3 0.736 µM
c1ccc2sc(-c3ccncc3)nc2c1 6.56 µM
COc1ccc(NC(=S)N2CCC(c3ccccc3)C2)cc1 (stereo unspecified) 1.65 µM
CNc1ccccc(-c2ccc3cc4c(cc3n2)OCO4)c1=O 2.61 µM
CC1CCCN(C(=O)c2cc3c(=O)n4ccccc4nc3s2)C1 (stereo unspecified) 14.7 µM
Cc1cc(C(=O)COC(=O)c2ccc(O)cc2)c(C)n1Cc1ccco1 1.85 µM
COc1cccc(Nc2nc(N)nc(C(F)(F)F)n2)c1 18.5 µM
CNc1nn(-c2cccc(Cl)c2)nc1N 4.47 µM
CCN(C(=O)c1cc2ccccc2oc1=O)c1ccccc1 6.56 µM
CCOC(=O)c1ccc(NC(=O)C(CC)Sc2nc3ncccc3o2)cc1 (stereo unspecified) 4.65 µM
Cc1nc(-c2ccccc2)sc1-c1nnc(C2CC2)o1 4.65 µM
C/C(=N\Nc1nc2ccccc2s1)c1ccc2c(c1)OCO2 10.4 µM
O=C(Nc1ccccc1F)c1ccc(Cn2cc(Cl)cn2)cc1 10.4 µM
COc1ccccc1C(=O)Nc1ccc2c(c1)OCO2 9.27 µM
CCC(N=c1cc(-c2ccc(OC)cc2)oc2ccc(C)cc12)C(=O)O (stereo unspecified) 0.293 µM
Cc1cccc(NC(=O)c2sc3nc(N)c(C#N)cc3c2N)c1 4.14 µM
O=C(O)c1cnn(-c2nc(-c3ccc(Cl)cc3)cs2)c1C(F)(F)F 13.1 µM
CCCCCCSc1nc(N)c2c3c(sc2n1)CCCC3C (stereo unspecified) 14.7 µM
Cc1ccc(OCCn2cnc3c(N)ncnc32)cc1 16.5 µM
c1ccc2sc(Nc3nc4cc5c(cc4s3)OCO5)nc2c1 3.69 µM
COc1ccc(C(=O)NCCOc2ccccc2Cl)c(OC)c1OC 5.85 µM
Cc1nn(Cc2c(F)c(F)c(F)c(F)c2F)c(C)c1NC(=O)c1cccc(COc2ccc(Cl)cc2)c1 7.36 µM
Cc1nc2cc(Cl)c(Cl)cc2nc1C 16.5 µM
C=CCn1c(C)cc(C(=O)COC(=O)c2ccc(N)c([N+](=O)[O-])c2)c1C 1.85 µM
COc1ccc(OCCSc2nc(N)cc(N)n2)cc1 3.29 µM
Cc1ccc(CONC(=O)c2ccccc2)cc1 18.5 µM
CC(=O)Nc1nc2ccc(NC(=O)c3ccco3)cc2s1 10.4 µM
C=C(C)CNC(=O)CCc1nnc(Cc2cccc(C(F)(F)F)c2)o1 11.7 µM
COc1ncccc1-c1nnn(-c2ccc(C)cc2)n1 1.47 µM
O=C(NNc1nc2cc3c(cc2s1)OCCO3)c1ccccc1 14.7 µM
CCCC(=O)Nc1cc2nn(-c3ccccc3)nc2cc1C 0.369 µM
COc1cc(Cl)c(C)cc1NC(=O)c1cccc(OC)c1OC 5.21 µM
COc1cc(C(C)=O)ccc1Oc1ncnc2c1cnn2-c1ccc(F)cc1 4.14 µM
COCC(=O)n1nc(-c2ccco2)nc1NCc1ccccc1Cl 16.5 µM
CC(C)c1ccc(NC(=O)COc2ccccc2)cc1 7.36 µM
COc1cc(OC)c(NC(=O)CCCn2nc(C)c3sc4ccccc4c3c2=O)cc1Cl 11.7 µM
CCOc1ccc(NC(=O)NC2CCCCCCC2)cc1 2.93 µM
COc1ccc(NC(=S)N2CCc3ccccc32)cc1OC 16.5 µM
COc1ccc(C(=O)CCNc2cccc(Cl)c2)cc1 7.36 µM
CCCCOC(=O)Oc1ccc2c(=O)c(Oc3cccc(C)c3)coc2c1 18.5 µM
O=C(Nc1ccc(N2CCCC2)cc1)c1cccc(Cl)c1 0.329 µM
CC1CCN(C(=O)c2cc3c(=O)n4ccccc4nc3s2)CC1 14.7 µM
Cc1cc2c([nH]c3ccccc32)c2c1OC(C)(C)C=C2 3.69 µM
N/C(=N\OC(=O)c1ccc2c(c1)OCO2)c1cccnc1 3.69 µM
C/C(=N\NC(=O)c1ccoc1C)c1ccc(Br)s1 11.7 µM
Cn1c(NC(=O)c2cccc(Cn3cc(Cl)cn3)c2)nc2ccccc21 4.65 µM
O=C(/C=C/c1cccs1)c1ccc(NC(=O)c2ccccc2F)cc1 13.1 µM
Cc1cc(/C(N)=N/OC(=O)c2ccc(Cl)cc2)no1 1.47 µM
Nc1nc2ccc(NC(=O)c3ccco3)cc2s1 7.36 µM
Clc1c(-c2ccccc2)nc2ccccn12 5.21 µM
Clc1ccccc1-c1nc2ccccc2[nH]1 1.31 µM
NC(=O)NC(=O)C(Nc1ccc(N2CCCCC2)cc1)c1ccccc1 (stereo unspecified) 13.1 µM
C/C(=N\Nc1ccc(C)c(Cl)c1)c1cccnc1 13.1 µM
CC(=O)Nc1cc2nn(-c3ccccc3)nc2cc1Cl 0.464 µM
C=CCOc1c(Br)cc(/C=N/Nc2ccc(C(=O)O)cc2)cc1OCC 2.93 µM
Cc1ccc(CC(=O)O/N=C(\N)c2ccccn2)cc1 4.14 µM
Cc1ccccc1-c1nnc(-c2cccs2)o1 6.56 µM
Cc1ccccc1-c1nnc(-c2ccc(Cl)cc2)o1 2.07 µM
Cc1ccc(OCc2cn3cccnc3n2)cc1 2.07 µM
Fc1ccc2nc(Nc3nc4cc5c(cc4s3)OCO5)sc2c1 1.65 µM
Cc1ccccc1CNC(=O)Cc1ccccc1[N+](=O)[O-] 5.21 µM
COc1cc(CCC(C)=O)ccc1OC(=O)c1c(F)cccc1Cl 2.93 µM
Cc1ccc(C(=O)CCC2CCCCC2=O)cc1 (stereo unspecified) 14.7 µM
CC(NC(=O)c1cc(COc2ccccc2)on1)c1nccs1 (stereo unspecified) 2.07 µM
NS(=O)(=O)c1ccccc1NC(=O)c1c(O)c2ccccc2[nH]c1=O 0.736 µM
COc1ccc(/C=N/Nc2ccccn2)cc1O 7.36 µM
COc1cccc(/C=N/NC(=O)NC2CCCCC2)c1O 4.14 µM
O=C(Nc1ccc(-c2nc3ccccc3s2)c(O)c1)C1=COCCO1 0.261 µM
O=C(NC1CCCCC1)c1cc(-c2ccc(O)cc2)on1 2.93 µM
CC(NC(=O)c1sc2ccccc2c1Cl)C1CCCO1 (stereo unspecified) 5.21 µM
Cc1ccc2cc(NC(=O)c3ccccc3C)ccc2n1 5.85 µM
COc1ccc(/C(N)=N/OC(=O)Cc2cccs2)cc1 6.56 µM
O=[N+]([O-])c1ccccc1CSc1nc2ccccc2o1 14.7 µM
O=C(NC12CC3CC(CC(C3)C1)C2)c1ccc(-c2ccc(Br)cc2)o1 7.36 µM
Cc1ccc(O)c(-n2nc3ccccc3n2)c1 11.7 µM
O=C(O)c1ccc(N/N=C/c2cccc(C(F)(F)F)c2)cc1 1.85 µM
c1ccc(CSc2nnc3ccc(-c4cccs4)nn23)nc1 7.36 µM
Clc1ccccc1-c1nnc(COc2ccccc2)o1 5.85 µM
CC(C)(C)n1cnc2cc(NC(=O)c3cccs3)ccc21 1.65 µM
COc1ccccc1Nc1nc(N)nc(CSC(=S)N2CCCCC2)n1 14.7 µM
COc1cc2cc(C#N)c(SCC(=O)N3CCOCC3)nc2cc1OC 11.7 µM
O=S1(=O)CCN2C(=N1)Sc1c2ccc2c1CCCC2 13.1 µM
O=C(OCCOc1ccccc1)c1n[nH]c2ccccc12 1.47 µM
Cc1ccccc1C(=O)O/N=C(\N)c1ccncc1 6.56 µM
CCCNC(=O)/C=C/c1ccc(C(C)C)cc1 16.5 µM
CCn1c2ccccc2c2nc3cc(C(=O)O)ccc3nc21 9.27 µM
Cc1cc(N(C)C)ccc1N=Nc1ccc2ncccc2c1 1.65 µM
Nc1cccc(C(=O)OCC(=O)c2ccccc2)c1 7.36 µM
c1ccc2nc(SCc3cn4ccccc4n3)cnc2c1 9.27 µM
O=C(O)c1cccc(N/N=C/c2ccc(OC(F)(F)F)cc2)c1 0.0521 µM
COc1ccc(C(=O)/C=C/Nc2ccc(C)cn2)cc1OC 1.65 µM
COc1ccc(NC(=O)Nc2nnc(-c3ccco3)s2)cc1 0.927 µM
COc1cc(OC)cc(C(=O)NCC(=O)OCc2nc3ccccc3s2)c1 0.464 µM
Cc1c(-c2nsc(NC(=O)c3cccs3)n2)nnn1-c1ccc(Br)cc1 1.85 µM
COC(=O)c1c(-c2cccnc2)csc1NC(=O)c1ccc2c(c1)OCO2 1.04 µM
COc1ccc2nc3sc(C(=O)NCc4cccs4)c(N)c3cc2c1 1.31 µM
O=C(OCc1ccccn1)c1ccc(COc2ccc3ccccc3c2)o1 6.56 µM
O=C(COc1ccccc1)N1CCc2ccccc21 4.65 µM
O=C(Nc1ccc(NC(=O)c2cccs2)cc1)c1cccs1 5.21 µM
COc1cccc(C(=O)/C=C/Nc2ccc(S(=O)(=O)Nc3cnc4ccccc4n3)cc2)c1 7.36 µM
Fc1ccc(/C=N/Nc2ncnc3nc[nH]c23)cc1F 4.14 µM
Cc1ccc(Nc2c(-c3ccc(N4CCOCC4)cc3)nc3cnccn23)cc1 7.36 µM
c1ccc2c(c1)oc1c(N3CCOCC3)ncnc12 16.5 µM
O=C(Nc1ccc(-c2nc3ncccc3o2)cc1)c1ccco1 1.85 µM
CCCOc1ccc(-c2nc(N3CCN(C)CC3)c3ccccc3n2)cc1 2.93 µM
